Assay in all cases: PBM; 200 nM protein, PBS
Holding throughout (conditions): dsDNA, one strand shown

The target in assay [1] is T1, SIX6 (Homo sapiens, UniProt O95475 114-200, L167I).
T1 sequence: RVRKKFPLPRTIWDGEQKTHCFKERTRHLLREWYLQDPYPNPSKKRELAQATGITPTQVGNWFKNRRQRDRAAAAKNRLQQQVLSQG

Assay [2] concerns the target T2, SIX6 (Homo sapiens, UniProt O95475 114-200, L143V).
T2 sequence: T1 sequence with L30V, I54L

The target in assay [3] is T3, SIX6 (Homo sapiens, UniProt O95475 114-200, H141N).
T3 sequence: T1 sequence with H28N, I54L

Assay [4] has as its target T4, SIX6 (Homo sapiens, UniProt O95475 114-200, T165P).
T4 sequence: T1 sequence with T52P, I54L

Assay [5] concerns the target T5, SIX6 (Homo sapiens, UniProt O95475 114-200, L167M).
T5 sequence: T1 sequence with I54M

For assay [6], the target named is T6, SIX6 (Homo sapiens, UniProt O95475 114-200, L143M).
T6 sequence: T1 sequence with L30M, I54L

Assay [7] addresses T7, SIX6 (Homo sapiens, UniProt O95475 114-200, L143I).
T7 sequence: T1 sequence with L30I, I54L

Assay [8] concerns the target T8, SIX6 (Homo sapiens, UniProt O95475 114-200, T165G).
T8 sequence: T1 sequence with T52G, I54L

The target of assay [9] is T9, SIX6 (Homo sapiens, UniProt O95475 114-200, T139Q).
T9 sequence: T1 sequence with T26Q, I54L

The target in assay [10] is HOXD13 (Homo sapiens, UniProt P35453 263-343, T313R).
The target of assay [11] is T10, SIX6 (Homo sapiens, UniProt O95475 114-200, T165A).
T10 sequence: T1 sequence with T52A, I54L

Assay [12] addresses HOXD13 (Homo sapiens, UniProt P35453 263-343).
The target of assay [13] is T11, SIX6 (Homo sapiens, UniProt O95475 114-200, L167V).
T11 sequence: T1 sequence with I54V

Assay [14] deals with T12, SIX6 (Homo sapiens, UniProt O95475 114-200).
T12 sequence: T1 sequence with I54L

The target of assay [15] is T13, SIX6 (Homo sapiens, UniProt O95475 114-200, T165I).
T13 sequence: T1 sequence with T52I, I54L

The target in assay [16] is HOXD13 (Homo sapiens, UniProt P35453 263-343, T313A).
The target of assay [17] is ALX3 (Homo sapiens, UniProt O95076 139-225, N203Q).
Assay [18] deals with T14, NKX2-6 (Homo sapiens, UniProt A6NCS4 118-204).
T14 sequence: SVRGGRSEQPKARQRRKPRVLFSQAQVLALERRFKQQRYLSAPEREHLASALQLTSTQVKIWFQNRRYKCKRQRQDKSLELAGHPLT

This is an account of results in PMC11006913.

Substitutions are numbered along the chain they refer to.

Chain of HOXD13 (Homo sapiens, UniProt P35453 263-343, T313R) (P35453 263-343 T313R): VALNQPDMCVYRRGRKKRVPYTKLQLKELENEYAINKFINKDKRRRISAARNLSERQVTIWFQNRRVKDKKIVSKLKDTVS
Chain of HOXD13 (Homo sapiens, UniProt P35453 263-343, T313A) (P35453 263-343 T313A): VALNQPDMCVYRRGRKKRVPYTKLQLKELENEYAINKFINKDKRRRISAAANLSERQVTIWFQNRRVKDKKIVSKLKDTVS
Chain of HOXD13 (Homo sapiens, UniProt P35453 263-343) (P35453 263-343): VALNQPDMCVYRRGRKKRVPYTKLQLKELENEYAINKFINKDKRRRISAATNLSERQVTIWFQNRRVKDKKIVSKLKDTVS
Chain of ALX3 (O95076 139-225 N203Q): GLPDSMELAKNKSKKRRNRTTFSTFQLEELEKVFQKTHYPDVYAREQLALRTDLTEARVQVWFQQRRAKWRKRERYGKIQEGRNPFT

Turning to CGGCCACC, the binding signal was 8.7 upbm affinity estimate (log intensity, higher = more binding, comparable within an allelic series) in assay [1]; 8.6 upbm affinity estimate (log intensity, higher = more binding, comparable within an allelic series) in [2]; 8.63 upbm affinity estimate (log intensity, higher = more binding, comparable within an allelic series) in assay [3]; 8.71 upbm affinity estimate (log intensity, higher = more binding, comparable within an allelic series) in assay [4]; 8.67 upbm affinity estimate (log intensity, higher = more binding, comparable within an allelic series) in assay [5]; 8.54 upbm affinity estimate (log intensity, higher = more binding, comparable within an allelic series) in [6]. The binding signal in assay [7] is 8.75 upbm affinity estimate (log intensity, higher = more binding, comparable within an allelic series); in [8], 8.72 upbm affinity estimate (log intensity, higher = more binding, comparable within an allelic series); in assay [9], 8.67 upbm affinity estimate (log intensity, higher = more binding, comparable within an allelic series); in assay [10] it was 9.38 upbm affinity estimate (log intensity, higher = more binding, comparable within an allelic series); in [11], 8.71 upbm affinity estimate (log intensity, higher = more binding, comparable within an allelic series); in assay [12], 9.42 upbm affinity estimate (log intensity, higher = more binding, comparable within an allelic series). In addition, the binding signal in assay [13] was 8.66 upbm affinity estimate (log intensity, higher = more binding, comparable within an allelic series); in [14], 8.55 upbm affinity estimate (log intensity, higher = more binding, comparable within an allelic series); in assay [15], 8.64 upbm affinity estimate (log intensity, higher = more binding, comparable within an allelic series); in assay [16] it was 9.39 upbm affinity estimate (log intensity, higher = more binding, comparable within an allelic series).
As for GGCGGACC, the binding signal in assay [17] is 7.72 upbm affinity estimate (log intensity, higher = more binding, comparable within an allelic series).
The same measure, in the same setting: the result for CATGATCA reads 8.19 upbm affinity estimate (log intensity, higher = more binding, comparable within an allelic series).
For GCCAGTCC, the binding signal in assay [10] was 9.53 upbm affinity estimate (log intensity, higher = more binding, comparable within an allelic series); in assay [12], 9.55 upbm affinity estimate (log intensity, higher = more binding, comparable within an allelic series); in assay [16] it was 9.63 upbm affinity estimate (log intensity, higher = more binding, comparable within an allelic series).
Turning to AGCGGCGC, the binding signal in assay [10] is 9.52 upbm affinity estimate (log intensity, higher = more binding, comparable within an allelic series); in [12], 9.67 upbm affinity estimate (log intensity, higher = more binding, comparable within an allelic series); in [16], 9.61 upbm affinity estimate (log intensity, higher = more binding, comparable within an allelic series).
As to AGCTCCGC, the binding signal in assay [18] was 9.07 upbm affinity estimate (log intensity, higher = more binding, comparable within an allelic series).
On the same count and under the same terms, the result for CCGCCAGC reads 8.92 upbm affinity estimate (log intensity, higher = more binding, comparable within an allelic series).
CGCACTCC: the binding signal in assay [1] was 8.92 upbm affinity estimate (log intensity, higher = more binding, comparable within an allelic series); in assay [2] it was 8.98 upbm affinity estimate (log intensity, higher = more binding, comparable within an allelic series); in [3] it was 8.96 upbm affinity estimate (log intensity, higher = more binding, comparable within an allelic series); in assay [4] it was 9.15 upbm affinity estimate (log intensity, higher = more binding, comparable within an allelic series); in assay [5], 8.96 upbm affinity estimate (log intensity, higher = more binding, comparable within an allelic series); in assay [6], 8.9 upbm affinity estimate (log intensity, higher = more binding, comparable within an allelic series). Moreover, the binding signal is 9.01 upbm affinity estimate (log intensity, higher = more binding, comparable within an allelic series) in assay [7]; 9.09 upbm affinity estimate (log intensity, higher = more binding, comparable within an allelic series) in [8]; 9 upbm affinity estimate (log intensity, higher = more binding, comparable within an allelic series) in assay [9]; 9.06 upbm affinity estimate (log intensity, higher = more binding, comparable within an allelic series) in assay [11]; 8.95 upbm affinity estimate (log intensity, higher = more binding, comparable within an allelic series) in [13]; 9.04 upbm affinity estimate (log intensity, higher = more binding, comparable within an allelic series) in assay [14]. Further, the binding signal in assay [15] is 8.97 upbm affinity estimate (log intensity, higher = more binding, comparable within an allelic series).
For the sequence AAGTGCGC, the binding signal in [1] was 8.9 upbm affinity estimate (log intensity, higher = more binding, comparable within an allelic series); in assay [2], 9.07 upbm affinity estimate (log intensity, higher = more binding, comparable within an allelic series); in assay [3], 8.88 upbm affinity estimate (log intensity, higher = more binding, comparable within an allelic series); in assay [4] it was 9.2 upbm affinity estimate (log intensity, higher = more binding, comparable within an allelic series); in [5] it was 9.05 upbm affinity estimate (log intensity, higher = more binding, comparable within an allelic series); in assay [6], 9.11 upbm affinity estimate (log intensity, higher = more binding, comparable within an allelic series). Moreover, the binding signal in assay [7] was 9.08 upbm affinity estimate (log intensity, higher = more binding, comparable within an allelic series); in assay [8], 9 upbm affinity estimate (log intensity, higher = more binding, comparable within an allelic series); in assay [9], 9.05 upbm affinity estimate (log intensity, higher = more binding, comparable within an allelic series); in [11] it was 8.96 upbm affinity estimate (log intensity, higher = more binding, comparable within an allelic series); in assay [13], 8.99 upbm affinity estimate (log intensity, higher = more binding, comparable within an allelic series); in assay [14], 9.04 upbm affinity estimate (log intensity, higher = more binding, comparable within an allelic series). Besides, the binding signal in [15] is 9.04 upbm affinity estimate (log intensity, higher = more binding, comparable within an allelic series).
For CGGCGGAA, the binding signal in assay [1] was 8.84 upbm affinity estimate (log intensity, higher = more binding, comparable within an allelic series); in assay [2] it was 8.9 upbm affinity estimate (log intensity, higher = more binding, comparable within an allelic series); in [3], 8.85 upbm affinity estimate (log intensity, higher = more binding, comparable within an allelic series); in assay [4], 9.07 upbm affinity estimate (log intensity, higher = more binding, comparable within an allelic series); in assay [5], 8.95 upbm affinity estimate (log intensity, higher = more binding, comparable within an allelic series); in assay [6], 8.9 upbm affinity estimate (log intensity, higher = more binding, comparable within an allelic series). The binding signal in assay [7] is 8.96 upbm affinity estimate (log intensity, higher = more binding, comparable within an allelic series); in assay [8] it was 9.04 upbm affinity estimate (log intensity, higher = more binding, comparable within an allelic series); in [9] it was 8.95 upbm affinity estimate (log intensity, higher = more binding, comparable within an allelic series); in assay [11], 8.82 upbm affinity estimate (log intensity, higher = more binding, comparable within an allelic series); in assay [13], 8.8 upbm affinity estimate (log intensity, higher = more binding, comparable within an allelic series); in [14], 8.95 upbm affinity estimate (log intensity, higher = more binding, comparable within an allelic series). The binding signal in assay [15] was 8.9 upbm affinity estimate (log intensity, higher = more binding, comparable within an allelic series).
